Rows were chosen to be rich in hits. Some 19% of all compounds tested hit in one or more screens of this group.
HepG2 tox – HepG2 cytotoxicity, counter-screen for TGF-b inhibitors; HepG2 CAGA-GFP viability, ATP luminescence, 18 h; Potency, µM (doses to about 46.1 µM), for the others: top-dose activity change, negative = cytotoxicity, most hits filed as cytotoxic; 0.76% of 410,000 active; note: potency is the fitted concentration of half-maximal effect
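HepG2 CAGA-GFP cells (1000/well, DMEM with 1% FBS) received compound, then TGF-beta at 500 pg/mL final, and were incubated 18 hours at 37 degrees C. Viability was read by CellTiter-Glo luminescence. Media-only wells were set as complete cell-killing and DMSO as no toxicity.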
TDP1 cell CPT – DT40-hTDP1 cell growth loss with CPT; chicken DT40 Tdp1-/-;hTDP1 cells + 20 nM CPT, ATP luminescence, 48 h; Potency, µM (series often up to 46.2 µM), for the others: at the highest dose activity change, negative = growth inhibition, most hits filed as inhibitors; 12% of 420,000 active; AID 686979; note: potency is the fitted concentration of half-maximal effect; % is set by controls: 0 for no effect and ±100 for the full control effect; nearly all actives have a fitted effect of over 55% in size
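Chicken DT40 Tdp1-/- cells stably complemented with human TDP1 were seeded at 400 cells/well in medium containing 20 nM camptothecin, exposed to pin-transferred compounds, and grown at 37 °C for at least 48 hr. Viability was read as ATP luminescence.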
ASM inhibitor – blocks human secretory acid sphingomyelinase; P17405; AID 504937; placental ASM, HMU-PC fluorogenic substrate, 60 min; 0.006% of 340,000 active; Potency, µM (doses to about 57.5 µM), inactives show top-dose activity change, negative = inhibition, hits mostly inhibitors; note: potency is the fitted concentration of half-maximal effect
Target sequence (P17405 47-631 limits assumed): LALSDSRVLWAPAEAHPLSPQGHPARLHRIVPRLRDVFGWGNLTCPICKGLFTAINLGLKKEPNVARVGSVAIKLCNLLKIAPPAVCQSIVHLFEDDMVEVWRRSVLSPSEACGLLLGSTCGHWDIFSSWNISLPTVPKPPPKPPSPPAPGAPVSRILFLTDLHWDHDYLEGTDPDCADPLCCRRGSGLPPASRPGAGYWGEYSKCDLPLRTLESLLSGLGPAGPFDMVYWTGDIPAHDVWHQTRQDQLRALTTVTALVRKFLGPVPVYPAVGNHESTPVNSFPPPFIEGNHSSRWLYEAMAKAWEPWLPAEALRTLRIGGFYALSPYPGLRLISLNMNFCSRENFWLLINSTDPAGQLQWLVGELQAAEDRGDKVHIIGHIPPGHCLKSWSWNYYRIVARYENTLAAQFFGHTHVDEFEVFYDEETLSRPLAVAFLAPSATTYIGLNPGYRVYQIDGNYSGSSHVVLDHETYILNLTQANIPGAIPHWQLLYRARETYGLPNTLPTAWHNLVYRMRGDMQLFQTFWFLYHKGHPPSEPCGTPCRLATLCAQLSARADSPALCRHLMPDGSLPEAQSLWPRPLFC
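Fluorescence read-out (Ex 386 nm, Em 447 nm) after stopping the reaction at pH 10. Enzyme: ASM from human placenta; substrate HMU-PC0, 9 uM final; 60 min, 37 °C. Compound preincubation 10 min, ambient temperature.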
TGFb SMAD3 inh – inhibitors of TGF-b signaling; HepG2 CAGA-GFP TGF-b/SMAD3 reporter, GFP fluorescence, 18 h; TGF-beta stimulated, 500 pg/mL final; Potency, µM (top dose mostly 46.1 µM), without a hit: at the highest dose activity, negative = inhibition, hits mostly inhibitors; 1.2% of 410,000 active; AID 588855; note: potency is the fitted concentration of half-maximal effect; % is set by controls: 0 for no effect and ±100 for the full control effect; nearly all actives have a fitted effect of over 65% in size
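HEPG2 CAGA-GFP cells (1000/well, DMEM with 1% FBS) were pre-incubated 2 h at 37 degrees C, given compound by pin tool, then stimulated with TGF-beta at 500 pg/mL final for 18 h before per-cell GFP fluorescence imaging.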
TDP1 cell noCPT – qHTS for Inhibitors of human tyrosyl-DNA phosphodiesterase 1 (TDP1): qHTS in cells in absence of CPT. 15% of 420,000 active. Potency, µM (titrated, usually from 46.2 µM), inactives show at the highest dose activity change, negative = growth inhibition, usual class: inhibitors. DT40 Tdp1-/- hTDP1 cells, no CPT, ATP luminescence, 48 h; note: potency is the fitted concentration of half-maximal effect; % is set by controls: 0 for no effect and ±100 for the full control effect; nearly all actives have a fitted effect of over 55% in size
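Stably hTDP1-transfected Tdp1-null chicken DT40 cells were treated with library compounds minus camptothecin and grown for at least 48 hr at 37 °C, after which cellular ATP was quantified by luminescence.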
IL1B secr inh – inflammasome signaling inhibition, IL-1 beta readout; 4.7% of 360,000 active; activity change, % at 57.5 µM; THP-1 LPS/ATP IL-1B secretion, AlphaLISA, 16 h; active compounds read low; in the data active = activity change below about -50%; inconclusive = mostly about -30% to -49%; note: % is set by controls: 0 for no effect and ±100 for the full control effect
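Secreted IL-1B measured by AlphaLISA bead assay after 16 h compound exposure of THP-1 cells; compounds (final up to 57.5 uM) added 1 h before LPS (250 ng/mL) and ATP (1.25 mM) stimulation; lower signal means less secretion.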
An asterisk follows results filed as active; ? = inconclusive; · = not tested or not shown; ! = a repeat was not active. Unless noted, calls come from the whole dose curve; as a rule, active = well fitted curve in the direction sought with a large enough effect; inconclusive = small, poorly fitted or top-dose-only effect, or another doubt; inactive = no such curve, though single readings can be large; an effect the other way counts as inactive or inconclusive.

SMILES	HepG2 tox	TDP1 cell CPT	ASM inhibitor	TGFb SMAD3 inh	TDP1 cell noCPT	IL1B secr inh
Cc1ccc(-c2csc3ncnc(N4CCc5ccccc5C4)c23)cc1	25%	?	-9%	-2%	21µM*	36
CCOc1ccc2nc(N3CCCC(C(=O)NCc4ccc(C)cc4)C3)sc2c1 (configuration not stated)	0%	?	·	3%	?	·
CCCCc1ccc(NC(=S)NCCc2ccc(F)cc2)cc1	-105%	?	-2%	16µM*	?	-110*
CCc1cccc(N=c2c([N+](=O)[O-])nn(-c3ccc(Cl)cc3)n2O)c1	0%	21µM*	-18%	?	?	5
COc1ccc(CCN2C(=O)CS/C2=N/NC(=O)c2ccccc2F)cc1OC	-13%	?	5%	5%	?	-2
CC12COC3(C(=O)Nc4ccc([N+](=O)[O-])cc4)CC1CCC32C (configuration not stated)	-28%	-24%	-2%	-17%	?	-5
CCOc1ccc(NC(=S)N2CCC(c3ccc(C)cc3)C2)cc1 (configuration not stated)	-24%	?	-9%	?	13µM*	-10
COCCCNC(=O)c1cccc2c(-c3cccc(C(N)=O)c3)coc12	-4%	?	·	4%	13µM*	20
Cc1ccccc1S(=O)(=O)Cc1ccc(C(=O)NCCN(Cc2ccccc2)C(C)C)o1	-4%	?	-3%	0%	16µM*	-5
C=CCc1ccccc1OCC(=O)NNC(=S)NCc1ccccc1	7%	6.5µM*	0%	?	5.2µM*	6
CSc1ncc(Cl)c(C(=O)N(Cc2ccc(N(C)C)cc2)Cc2ccco2)n1	0%	?	·	-24%	7.3µM*	·
CNC(=O)c1c(NC(=O)C2=COCCO2)sc(C)c1C	-12%	2%	0%	-17%	-8%	-13
O=C(COc1ccccc1)Nc1ccc2nc(SCC(=O)N3CCc4ccccc43)sc2c1	1%	?	·	10%	?	·
Cc1nn(-c2ccccc2)c(N)c1N=Nc1ccccc1	-27%	?	-16%	-25%	21µM*	-68*
CCOc1cc2sc(N3CCC(C(=O)Nc4ccc(C)cc4C)CC3)nc2cc1Br	7%	7.3µM*	·	3%	21µM*	·
Cc1ccc(C2(c3ccc(C)cc3)CC2C(=O)NCc2cccnc2)cc1 (configuration not stated)	16%	-42%	0%	-14%	?	-6
COCC(=O)N1CCC2(CC1)CN(C(=O)Nc1ccc(OC)cc1)C2	·	4%	·	·	11%	·
CCOc1ccc(C2c3[nH]c4ccccc4c3CCN2C(=O)Cc2cccc(OCC)c2OCC)cc1 (configuration not stated)	-12%	?	·	-11%	?	·
Clc1ccccc1OCCn1cnc2ccccc21	3%	-18%	-4%	-3%	-22%	-21
O=C(Nc1cccc(Cl)c1)c1ccc2c(c1)CCN2S(=O)(=O)c1ccccc1	-14%	13µM*	·	-9%	21µM*	·
O=C(NC1CCCC1)c1cccc2c1C(=O)c1ccc(/C=C/c3ccccc3)cc1S2(=O)=O	-4%	?	-3%	0%	18µM*	33
Cc1ccc(CNc2nc(NC(C)C)nc3ccsc23)c(C)c1	-57%	23µM*	·	?	?	-14
CC1(C(=O)NCc2ccccc2)CN(S(C)(=O)=O)CC(=O)N1Cc1cccc(F)c1 (configuration not stated)	·	0%	·	·	-1%	38
Cc1ccc2c(CC(=O)Nc3cccc(C(F)(F)F)c3)coc2c1	-51%	16µM*	·	?	?	·
CN1OC[C@@H]2CN(S(=O)(=O)c3cccc(C(F)(F)F)c3)[C@H](c3ccc(-c4cccnc4)cc3)C[C@@H]21	-24%	29µM*	·	-3%	21µM*	22
SMILES	HepG2 tox	TDP1 cell CPT	ASM inhibitor	TGFb SMAD3 inh	TDP1 cell noCPT	IL1B secr inh
CCOC(=O)N1CCN(c2ncnc3c2[nH]c2ccc(F)cc23)CC1	-28%	6.5µM*	1%	-6%	2.1µM*	-3
O=C(COC(=O)c1cc(-c2ccccc2)nc2c(Cl)cccc12)c1ccc(F)cc1	3%	-30%	·	-4%	?	·
CCOc1ccc(-c2nnc(SCC(=O)NCc3ccc(C)cc3)nc2-c2ccc(OCC)cc2)cc1	11%	?	·	-19%	13µM*	·
CCN(CC)C(=O)n1c(Cc2ccccc2)nc2ccccc21	-7%	0%	4%	-10%	-26%	-7
O=C(c1csnn1)N1CCC[C@@]2(CCN(c3ccncc3)C2)C1	·	-3%	·	·	-11%	·
CN(C)c1cccc(C(=O)Nc2nnc(Cc3ccccc3)s2)c1	-1%	?	3%	0%	?	16
CC(=O)Nc1ccc(-c2csc(Nc3cccc(C)n3)n2)cc1	-11%	?	-13%	-11%	?	-2
O=S(=O)(NCCc1csc2nc(-c3ccc(F)cc3)nn12)c1ccc(Oc2ccccc2)cc1	-49%	15µM*	·	0%	21µM*	·
COc1cccc(-n2ccnc2SCC(=O)Nc2cccc(C)c2C)c1	-14%	21µM*	·	12%	16µM*	·
COc1ccc(CCNC(=O)CN2CCN(c3cccc(Cl)c3)CC2)cc1OC	-18%	21µM*	-1%	0%	21µM*	-1
COc1ccc(/C=N/NC(=O)c2ccc(Cn3cc([N+](=O)[O-])cn3)o2)cc1O	4%	-4%	-2%	34%	-8%	3

Compound activity deposited in PubChem by National Center for Advancing Translational Sciences (NCATS).
